Gli-Sufu antag: Gli-Sufu pathway antagonism | inhibition, % at 5 µM | Sufu-KO-LIGHT fibroblasts, Gli luciferase reporter luminescence | AID 588413 | hit rate 0.74% among 340,000;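 active = inhibition above about 55%, limit read from the data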;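 also: 0% = DMSO-treated cells and 100% = wells with medium but no cells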
KLF5 inh: inhibitors of KLF5 expression | DLD-1 KLF5 promoter-luciferase reporter, luminescence | inhibition, % at 5 µM | hit rate 0.23% among 290,000 | AID 1700;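 active = inhibition above a per-plate limit of that plate's mean compound inhibition plus 3 SD, cut at about 60% in these data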;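 also: 0% = DMSO wells and 100% = LY294002 at 200 µM; higher means less KLF5 promoter-driven luciferase light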
697 NFkB inh: lowers PMA/ionomycin-induced NF-kB signal in 697 B cells; 697 B-cell NF-kB luciferase reporter, 16 h; inhibition, % at 4 µM; hit rate 0.33% among 330,000; AID 435022; in the data active = inhibition above about 35%
aSyn UTR inh: MLPCN primary screen, SNCA 5' untranslated region; alpha-synuclein 5'UTR reporter, inhibitor activity; inhibition, % (tested at 7.5 µM); hit rate 0.82% among 300,000; in the data active = inhibition above about 60%;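 also: H4 neuroglioblastoma cells stably carrying SNCA 5'UTR luciferase fusion; 0% = DMSO wells and 100% = positive control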
Jurkat NFkB inh: inhibitors of the PMA/ionomycin-induced NF-kB reporter in Jurkat cells; hit rate 0.53% among 330,000; inhibition, % at 4 µM; PMA/ionomycin-induced NF-kB luciferase reporter, luminescence; in the data active = inhibition above about 50%
Mdm2 MdmX PPI: human Mdm2/MdmX binding inhibition | hit rate 3% among 330,000 | AID 485346 | SaOS-2 split-luciferase Mdm2/MdmX complementation, luminescence | inhibition, % at 8 µM;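 active = inhibition of at least 50% at 8 µM in the primary screen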
Jurkat NFkB conf: lowers PMA/ionomycin-induced NF-kB signal in Jurkat cells; hit rate 27% among 2,700; Jurkat NF-kB luciferase, 16 h; AID 435020; inhibition, % at 4 µM; shares compounds with Jurkat NFkB inh;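 active = inhibition reaching about 45% at 4 µM in either replicate, limit read from the data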;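 also: plate controls were PMA/ionomycin stimulated DMSO wells for no effect and unstimulated DMSO wells for full effect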
697 NFkB conf: inhibitors of the PMA/ionomycin-induced NF-kB reporter in 697 B cells, retest; hit rate 35% among 2,000; inhibition, % at 4 µM; shares compounds with 697 NFkB inh; 697 B-cell NF-kB luciferase, 16 h; in the data active = inhibition mostly above about 28%, no sharp cut-off; inactive = mostly below about 22%
Mdm2-MdmX conf: confirmation of human Mdm2/MdmX interaction inhibitors | shares compounds with Mdm2 MdmX PPI | inhibition, % at 8 µM | hit rate 55% among 10,000 | Mdm2-MdmX binding, luminescent assay; in the data active = inhibition above about 40%
FLuc counter: full-length luciferase inhibition in Mdm2/MdmX counter-screen; shares compounds with Mdm2 MdmX PPI; SaOS-2 full-length luciferase counterscreen, luminescence; inhibition, % at 8 µM; hit rate 77% among 6,200; AID 504607;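 active = mean inhibition at 8 µM reaching about 37%, which flags the compound as non-specific, limit read from the data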;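 also: p53-null SaOS-2 cells with luciferase driven by a doxycycline-inducible promoter; compound on cells about two nights before reading with doxycycline added after day one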
* hit, by the source's call; ? = inconclusive; . = no result given. Shown are actives, neighbours in structure and some others; about 4.1% of the full set was active somewhere.

SMILES | Gli-Sufu antag | KLF5 inh | 697 NFkB inh | aSyn UTR inh | Jurkat NFkB inh | Mdm2 MdmX PPI | Jurkat NFkB conf | Mdm2-MdmX conf | FLuc counter | others
COc1cc(C2=NOC(C(=O)NCc3ccco3)C2)cc(OC)c1OC (stereo not given) | -1 | 27 | -9 | 12 | 66* | 64* | 6 | 57* | 73*
Cc1ccc(NC(=O)CSCC(=O)Nc2ccccc2N2CCCC2)cc1 | 14 | . | 3 | 9 | 2 | -2 | . | . | .
Cc1ccc2c(c1)-c1cc(C)ccc1C2=O | -14 | . | . | . | . | . | . | . | .
CC(=O)c1cc2c(C)c(C(=O)c3ccccc3)oc2cc1O | -89 | -168 | -362 | 37 | -186 | -159 | -93 | . | . | 697 NFkB conf=-303
Cc1ccc(NC(=S)c2ccc(N(C)C)cc2)cc1 | -134 | -56 | -96 | ? | -199 | -155 | -49 | . | .
CCc1cccc2sc(N3CCN(C(=O)c4ccc([N+](=O)[O-])o4)CC3)nc12 | 76* | . | -8 | -49 | 51* | 94* | -13 | 75* | 46*
O=C(CCl)N=c1sccn1Cc1ccc(Cl)cc1Cl | 95* | -23 | 98* | -6 | 97* | 100* | 69* | 100* | 54* | 697 NFkB conf=102*
O=C1c2c(O)ccc(O)c2C(=O)c2c(NCCNCCO)ccc(NCCNCCO)c21 | 77* | . | 74* | . | 100* | 100* | 89* | 98* | 2 | 697 NFkB conf=-63
C=C1C(=O)O[C@@H]2[C@H]1[C@@H](OC(=O)/C(C)=C/C)C/C(C)=C\C(=O)/C=C(\C)[C@@H]2O | 4 | . | -201 | -311 | 88* | 100* | 34 | 83* | 51*
O=C1/C(=C/c2ccc(N3CCOCC3)o2)SC(=Nc2ccccc2)N1CCc1c[nH]c2ccccc12 | 53 | -1 | -38 | -121 | 91* | 100* | 38 | 98* | 4
Clc1ccc(Cn2ncc3c(NCc4ccccc4)ncnc32)c(Cl)c1 | . | -12 | -52 | 39 | 65* | 69* | 32 | 69* | 39*
CCCCCc1ccc(OCCCC[n+]2cccc(C)c2)c(CCCCC)c1 | 85* | 26 | 42* | 23 | 63* | 83* | 58* | 90* | 60* | 697 NFkB conf=48*
Cc1cccc(C)c1NS(=O)(=O)c1ccc(-c2cnc(C3CC3)o2)cc1 | 57* | 47 | -248 | 103* | 59* | 82* | 64* | 53* | 93*
COc1cccc(-c2cc3onc(-c4ccccc4)c3c(=O)n2C)c1 | -37 | . | -460 | . | -204 | -65 | -129 | . | . | 697 NFkB conf=-461
Cc1ccc(-n2nc(C)c(NC(=O)CCl)c2C)cc1C | 13 | 10 | 13 | -220 | 64* | 76* | 21 | 88* | 34
Clc1ccc2nc(N3CCN(c4ccccc4)CC3)sc2c1 | -115 | -76 | -271 | -109 | -139 | -133 | . | . | . | 697 NFkB conf=-208
Cc1ccccc1S(=O)(=O)Cc1ccc(C(=O)N2CCN(c3cccc(C)c3C)CC2)o1 | 2 | 5 | -82 | 101* | 51* | 57* | 29 | 68* | 50*
COc1ccc(S(=O)(=O)NCCc2nnc3ccc(SCC(=O)Nc4nc(C)cs4)nn23)cc1 | -2 | 5 | -4 | 9 | -8 | 8 | . | . | .
N/C(=N\OC(=O)COc1ccc(Cl)cc1Cl)c1ccccn1 | -93 | -47 | -209 | 9 | -123 | -71 | . | . | .
COc1ccc(N2CCc3c(C)nc4c(OC)cccc4c32)cc1 | 8 | 57 | -124 | 89* | 64* | 58* | 31 | 57* | 55*
c1ccc2c(c1)oc1c(Nc3ccc(CN4CCOCC4)cc3)ncnc12 | 14 | -162 | -141 | -102 | -155 | -50 | -117 | . | .
Cc1cccc(C(=O)NCCc2ccccc2)c1 | -70 | -150 | -158 | -112 | -101 | -83 | . | . | .
